This note sets out measurements from ChEMBL document CHEMBL1157539, “Thousands of chemical starting points for antimalarial lead identification” (Nature, 2010).

Holding throughout (assay type): functional
Assay [1] concerns Plasmodium falciparum. Briefly: GSK_TCMDC: Inhibition of Plasmodium falciparum 3D7 in whole red blood cells, using parasite LDH activity as an index of growth. Test compounds present at 2uM.
In assay [2] the test system is Plasmodium falciparum. Briefly: GSK_TCMDC: Inhibition of Plasmodium falciparum Dd2 in whole red blood cells, using parasite LDH activity as an index of growth. Test compounds present at 2uM.
For another assay, the system named is HepG2. Briefly: GSK_TCMDC: Percent inhibition of human HepG2 cell line. Test compounds present at 10uM.

Broadly, the Inhibition is the drop in the measured response relative to a control, in per cent.

Structures are written as SMILES.

As to `O=C(/C=C/c1ccc(-c2nc3cc(F)c(F)cc3[nH]2)cc1)NCc1ccc(Cl)c(Cl)c1`, the Inhibition in the assay with Plasmodium falciparum [1] came to 100%; with Plasmodium falciparum [2], 24%; with HepG2 it was 14%.

Consider `N#Cc1ccc2[nH]cc(CN3CCC4(CC3)CN(CCNCc3ccccc3)C(=O)O4)c2c1.O=C(O)C(F)(F)F`, for which the Inhibition is reported as 100% with Plasmodium falciparum [1], 0% in the assay on Plasmodium falciparum [2] and 0% in the assay with HepG2.

On to `COc1ccc(F)cc1-c1ccccc1CNC(=O)c1cnn(-c2ccc([N+](=O)[O-])cc2)c1C(F)(F)F`, for which the Inhibition stood at 89% in the assay with Plasmodium falciparum [1], 75% with Plasmodium falciparum [2] and 0% with HepG2.

Regarding `O=C(O)C(F)(F)F.O=S(=O)(NCCN1CCCC1)c1cccc(-c2ccccc2CNC2Cc3ccccc3C2)c1`, the Inhibition in the assay on Plasmodium falciparum [1] was 99%; in the assay on Plasmodium falciparum [2] it was 76%; in the assay on HepG2, 35%.

Consider `CS(=O)(=O)CCNCc1cccc(-c2ccc3c(Nc4cc(O)c(Cl)cc4F)ccnc3c2)c1`, for which the Inhibition with Plasmodium falciparum [1] came out at 100%; in the assay with Plasmodium falciparum [2], 100%; in the assay with HepG2, 9%.

As for `Cc1ccc(Nc2nccc(NCC(O)c3ccc(C(F)(F)F)cc3)n2)cc1` (stereo unspecified), the Inhibition is on record as 100% in the assay on Plasmodium falciparum [1], 100% with Plasmodium falciparum [2] and 53% in the assay with HepG2.

As to `CN1CCN(c2ccnc3ccc(NC(=O)Cc4cccc(Cl)c4Cl)cc23)CC1`, the Inhibition is listed as 100% in the assay with Plasmodium falciparum [1], 64% with Plasmodium falciparum [2] and 8% in the assay with HepG2.

For the compound `COc1ccc2ncc(F)c(NC(=O)C3CCC(NCc4cc5c(F)cccc5[nH]4)CC3)c2n1.Cl` (stereo unspecified), the Inhibition is reported as 91% with Plasmodium falciparum [1], 29% with Plasmodium falciparum [2] and 39% with HepG2.

For the compound `COc1cc(NC(=O)c2c(-c3c(F)cccc3Cl)noc2C)c(OC)cc1Cl`, the Inhibition in the assay with Plasmodium falciparum [1] was 89%; in the assay on Plasmodium falciparum [2] it was 17%; in the assay on HepG2, 0%.

For the compound `CCCCCCCN1CC[C@@H](CCCc2ccnc3ccc(OCCN4CCOCC4)cc23)[C@@H](CC)C1.O=C(O)C(=O)O`, the Inhibition with Plasmodium falciparum [1] came to 89%; with Plasmodium falciparum [2] it was 3%; with HepG2, 14%.

Regarding `Br.CCOc1ccc(CCCON2C(=N)N=C(N)NC2(C)C)cc1`, the Inhibition was determined as 93% with Plasmodium falciparum [1], 93% with Plasmodium falciparum [2] and 65% with HepG2.

For `C=CCc1cc(Cc2cnc(N)nc2N)cc(CCC)c1OC`, the results for the Inhibition with Plasmodium falciparum [1], with Plasmodium falciparum [2] and in the assay with HepG2 were 83%, 1% and 3%, respectively.

As for `CC(=O)N(C)C1CCN(Cc2cccc(-c3ccc(-c4nc5cc(C(F)(F)F)ccc5[nH]4)cc3)c2)C1.O=C(O)C(F)(F)F` (stereo unspecified), the Inhibition is listed as 100% in the assay with Plasmodium falciparum [1], 94% in the assay with Plasmodium falciparum [2] and 31% in the assay on HepG2.

Regarding `N=C1NC(=O)C(=Cc2cn(-c3ccccc3)nc2-c2cccc(S(=O)(=O)N3CCCC3)c2)S1`, the Inhibition stood at 85% in the assay on Plasmodium falciparum [1], 68% in the assay with Plasmodium falciparum [2] and 0% in the assay on HepG2.

On to `O=C(N[C@H]1CCN(Cc2ccc(OC3CCN(Cc4ccccc4)CC3)cc2)C1)c1ccc(Cl)c(Cl)c1.O=C(O)C(F)(F)F`, for which the values for the Inhibition in the assay with Plasmodium falciparum [1], with Plasmodium falciparum [2] and in the assay on HepG2 were 90%, 6% and 37%, respectively.

As for `CCCN(CCC)CCCOc1ccc(C(=O)c2c(-c3ccc(OCCCN(CCC)CCC)cc3)oc3ccc(Cl)cc23)cc1.Cl`, the Inhibition is listed as 96% in the assay with Plasmodium falciparum [1], 95% in the assay on Plasmodium falciparum [2] and 100% in the assay with HepG2.

For `O=C(NCC(c1ccc(C(F)(F)F)cc1)N1CCCC1)c1cc(-c2ccncc2)c(-c2cccc(O)c2)o1.O=C(O)C(F)(F)F` (stereo unspecified), the Inhibition stood at 95% in the assay with Plasmodium falciparum [1], 53% in the assay on Plasmodium falciparum [2] and 9% in the assay on HepG2.

Take `Br.CC(C)(C)c1ccccc1OCCCON1C(=N)N=C(N)NC1(C)C`: the Inhibition in the assay on Plasmodium falciparum [1] was 95%; with Plasmodium falciparum [2], 98%; in the assay with HepG2 it was 63%.

As to `CCN(CC)CCNC(=O)c1ccc(NC(=O)c2cc(-c3ccncc3)nc3ccccc23)cc1`, the figures for the Inhibition with Plasmodium falciparum [1], in the assay with Plasmodium falciparum [2] and with HepG2 were 97%, 2% and 1%, respectively.

Take `O=C(Nc1cc(C(F)(F)F)ccc1N1CCOCC1)C(Cl)(Cl)Cl`: the Inhibition with Plasmodium falciparum [1] worked out at 100%; in the assay on Plasmodium falciparum [2] it was 100%; with HepG2, 0%.

In the case of `CCCCCNC(=N)c1ccc(OCCCCCOc2ccc(C(=N)NCCCCC)cc2)cc1.Cl`, the Inhibition is 99% in the assay on Plasmodium falciparum [1], 98% with Plasmodium falciparum [2] and 3% in the assay with HepG2.

Consider `O=C(/C=C/c1cccc(C(F)(F)F)c1)NCCCCCN1CCN(C(=O)Nc2ccc(Cl)c(Cl)c2)CC1.O=C(O)C(F)(F)F`, for which the Inhibition in the assay on Plasmodium falciparum [1] was 89%; in the assay on Plasmodium falciparum [2], 0%; in the assay with HepG2, 29%.

For `O=C(Nc1ccc(SC(F)(F)F)cc1)Nc1ccc(Cl)c(Cl)c1`, the results for the Inhibition with Plasmodium falciparum [1], with Plasmodium falciparum [2] and in the assay with HepG2 were 98%, 99% and 15%, respectively.

`O=C(NCCCCN1CCN(c2cccc(Cl)c2Cl)CC1)c1ccc2c(c1)CCN(C1CCC1)CC2`: the figures for the Inhibition with Plasmodium falciparum [1], in the assay with Plasmodium falciparum [2] and with HepG2 were 95%, 31% and 97%, respectively.

For the compound `Clc1cccc(-c2nc(Nc3ccnc(-c4ccc(CN5CCOCC5)cc4)c3)c3ccccc3n2)c1`, the results for the Inhibition with Plasmodium falciparum [1], in the assay with Plasmodium falciparum [2] and with HepG2 were 100%, 65% and 8%, respectively.

With `N#Cc1ccc2c(c1)CN(C1CCC(NC(=O)/C=C/c3cc(C(F)(F)F)cc(C(F)(F)F)c3)CC1)CCC2` (stereo unspecified), the Inhibition is 95% in the assay with Plasmodium falciparum [1], 4% in the assay with Plasmodium falciparum [2] and 34% with HepG2.

Turning to `COc1ccc2nccc([C@@H](O)CN3CCC(NCCNc4cccc(F)c4)CC3)c2c1.CS(=O)(=O)O`, the Inhibition was found to be 98% in the assay with Plasmodium falciparum [1], 73% in the assay with Plasmodium falciparum [2] and 11% with HepG2.
